Experimental data taken from PubChem BioAssay AID1259415 (National Center for Advancing Translational Sciences (NCATS), 2018).
Among all 410,000 compounds or so, about 18,000 (4.4%) were called active. Roughly 7% stayed inconclusive and do not appear here. Cut-off read from the data, not from the text of the source: active = activity change below about -60%; inconclusive = no clear call, values can overlap the other calls; inactive = above about -39%. What follows is part of a selection rich in actives, with near analogues and random picks from the rest.

Experiment: qHTS Assay for inhibitors of the human cytomegalovirus (HCMV)
Details: HFF cells, HCMV-luciferase reporter, 72 h; at 57.5 µM; stronger effect = lower value
Outline: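 Two compound doses tested in HFFs infected with HCMV-luciferase, MOI 1 PFU/cell, 72 h at 37C. Lysate luminescence read with OneGlo; data normalized against buffer-only and 10uM Salinomycin inhibitor controls.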
% is set by controls: 0 for no effect and ±100 for the full control effect.

SMILES | activity change, negative = inhibition
COC(=O)c1ccc(COc2ccc(C#N)cc2)o1 | -13.9% (inactive)
Fc1cccc(-n2ncc3c2ncn2nc(-c4ccccc4Cl)nc32)c1 | -25.2% (inactive)
COc1ccc(-c2noc(CCC(=O)N3CCN(c4cccc(C)c4)CC3)n2)cc1 | 1.95% (inactive)
COC(=O)c1c(NC(=O)c2cc(=O)c3c(C)cc(C)cc3o2)sc2c1CCCC2 | 17.7% (inactive)
COc1ccccc1N1CCN(C(=O)c2ccc(Cl)c(S(=O)(=O)N3CCCC3)c2)CC1 | -64.9% (active)
Cc1cc(C)cc(OCC(=O)Nc2nc(-c3ccc(F)cc3)ns2)c1 | 150% (inactive)
CCOC(=O)c1c(C)oc2nc(C)nc(N(CC(C)C)CC(C)C)c12 | -31.4% (inactive)
Cc1cc(C)cc(NC(=O)CSc2oc(-c3ccccc3)nc2S(=O)(=O)c2ccc(Cl)cc2)c1 | -2.05% (inactive)
CCOC(=O)c1cc2c(n(-c3ccc(C)cc3)c1=O)CCCC2=O | -27.5% (inactive)
CC(=O)c1ccc(NC(=O)c2nc(-c3ccc(C)cc3)n3c2CCCCC3)cc1 | -8.98% (inactive)
CCS(=O)(=O)N1CCN(C(=O)c2cccs2)CC1 | 14.1% (inactive)
COc1ccccc1C(=O)Oc1ccc(N2C(=O)CCC2=O)cc1 | -9.72% (inactive)
CCOC(=O)c1c(-c2ccc(C)cc2)csc1/N=C(\C)C1=C(O)c2ccccc2C1=O | -62.8% (active)
Cc1ccc(C(O)P(=O)(OC(C)C)c2ccc(N(C)C)cc2)cc1 (configuration not stated) | 15.1% (inactive)
COc1ccc(CCNC(=O)CCCCn2c(=O)c3ccccc3n(Cc3ccccc3C)c2=O)cc1OC | -31.9% (inactive)
CSc1nc(N(C)NC(=O)c2cccc(C)c2)c2ccccc2n1 | -87.3% (active)
CCc1nc2nc(C)cc(Nc3ccc(F)c(Cl)c3)n2n1 | -29.5% (inactive)
CCOc1cc(N2CCOCC2)c(OCC)cc1NC(=O)C1=NN(c2cccc(C)c2)C(=O)CC1 | -25.4% (inactive)
COc1ccc(NC(=O)C2CCN(c3ccc(Sc4ccc(C)cc4)nn3)CC2)c(OC)c1 | 11.3% (inactive)

SMILES | activity change, negative = inhibition
c1coc(CNc2ncnc3ccccc23)c1 | -64.6% (active)
CCOC(=O)Cc1ccc(NC(=O)Nc2c[nH]c(=O)[nH]c2=O)cc1 | 8.88% (inactive)
COc1ccc(NC(=O)NC(C)c2c(-n3cccc3)sc(C)c2C)cc1OC (configuration not stated) | -77.2% (active)
CCOc1ccc(OCC)c(NS(=O)(=O)c2ccc3[nH]c(=O)ccc3c2)c1 | 17.6% (inactive)
COc1cc(NC(=O)CSc2nc3nc(C)c(Cc4ccc(C)cc4)c(C)n3n2)cc(OC)c1OC | 0% (inactive)
COc1ccc2[nH]c3c(c2c1)CCN(C(=O)CCC1CCCC1)C3c1ccc(F)cc1 (configuration not stated) | -81.8% (active)
CCC(c1nnnn1C1CCCC1)N(Cc1cccs1)Cc1cc2cccc(C)c2[nH]c1=O (configuration not stated) | -63.3% (active)
Cc1ccc(S(=O)(=O)n2nc(-c3ccc(Cl)cc3)nc2NCc2ccccc2)cc1 | 8.1% (inactive)
CCOc1ccc(OCC)c(Nc2nc3ccccc3n3nnnc23)c1 | -1.18% (inactive)
COC(=O)[C@@]1(Sc2ccc(OC)cc2)CC(=O)N(c2ccc(OC)cc2C)[C@@H]1c1ccc(OC(C)C)c(OC)c1 | 10.7% (inactive)
CC1=NN(Cc2ccccc2)C(=O)/C1=C/c1ccc(N(C)C)cc1 | -61.8% (active)
CC(=O)NC(c1ccccc1)c1nc(-c2ccccc2C)cs1 (configuration not stated) | -25.4% (inactive)
COc1ccccc1OCCNc1cc(N2CCOCC2)ccc1[N+](=O)[O-] | 63.8% (inactive)
CCOc1ccccc1NC(=O)Cn1c(=O)n(Cc2ccccc2)c(=O)c2c(C)c(C(=O)N(C)C)sc21 | -19.6% (inactive)
C=CCN1C(=O)C(Cc2ccc(OCC)cc2)SC1=Nc1ccc(C(=O)O)cc1 (configuration not stated) | 10.9% (inactive)
Cc1ccc(S(=O)(=O)c2cn(Cc3ccccc3)c3cc(N4CCCC4)c(F)cc3c2=O)c(C)c1 | 10.5% (inactive)
Cc1nnc(SCc2nc3ccccc3nc2C)s1 | 32.2% (inactive)
CCOC(=O)C1(Cc2cccc(OC)c2)CCN(C(C)CC(C)(C)O)CC1 (configuration not stated) | 14% (inactive)
Cc1cc(N=CC2=C(O)CCCC2=O)no1 | 2.05% (inactive)

SMILES | activity change, negative = inhibition
O=C(NN=Cc1ccco1)C(=O)Nc1ccc(Cl)c([N+](=O)[O-])c1 | 63.3% (inactive)
CCC(=O)N1CCc2cc(Br)c(S(=O)(=O)NCCN3CCCCC3CC)cc21 (configuration not stated) | -8.58% (inactive)
Cc1ccc(N(C)C(=O)C2CCN(S(=O)(=O)c3ccc4c(c3)CCCN4C(=O)C3CCC3)CC2)cc1 | 8.58% (inactive)
COc1cccc(CNC(=O)C(NS(=O)(=O)c2ccc3nc(C)sc3c2)C(C)C)c1 (configuration not stated) | -9.19% (inactive)
CC1=Nc2cc(C(=O)NCc3ccc(C)cc3)ccc2Sc2ccc(Cl)cc21 | -34.6% (inactive)
COc1cccc2c1cc1c(=O)n(CC(=O)N3CCN(c4ccccc4)CC3)nc(C)n12 | 3.76% (inactive)
COc1ccc(/C(N)=N/OC(=O)Oc2ccccc2)cc1 | 9.17% (inactive)
CCc1ccc(CNC(=O)c2cc3cc4ccc(OC)cc4nc3o2)cc1 | -26.2% (inactive)
O=C1C=C(NCCNc2c(F)c(F)c(CO)c(F)c2F)CCC1 | 74.7% (inactive)
FC(F)(F)c1cccc(-c2cnc3ccccc3n2)c1 | 32.3% (inactive)
O=C(CCNC(=O)c1ccc([N+](=O)[O-])cc1)Nc1ccccc1N1CCOCC1 | -0.0167% (inactive)
Cc1c(C#N)c(NC(=O)c2ccccc2)n(Cc2ccccc2)c1C | -33.4% (inactive)
CN1CCN(S(=O)(=O)c2cccc(C(=O)Nc3cccc(S(N)(=O)=O)c3)c2)CC1 | -17.3% (inactive)
CCN1C(=O)N[C@@H](CCc2ccccc2)C(C(=O)OC)=C1C | -1.16% (inactive)
CCCOc1cccc(C(=O)NCCCNC(=O)c2cccnc2)c1 | -8.85% (inactive)
CC(=O)N1CCc2c(sc(NC(=O)CCS(=O)(=O)c3ccccc3)c2C#N)C1 | -99.8% (active)
O=C(CSc1nnc2c(n1)[nH]c1ccccc12)NC1CCCCC1 | -65.5% (active)
COc1ccccc1C1C2=C(COC2=O)Nc2cc3c(cc21)OCO3 (configuration not stated) | -87.9% (active)
COc1ccc(N2CCN(C(=O)CSCc3nc(-c4ccccc4Cl)oc3C)CC2)cc1 | -81.2% (active)
